According to PubChem BioAssay AID1159580 (chemical genetic matrix, 2015):
About 2,000 (36%) of roughly 5,500 compounds were called active. Inconclusive results (about 18%) are left out. Cut-off read from the data, not from the text of the source: active = normalized growth mostly below about 0.91 (no sharp cut-off); inconclusive = no clear call, values can overlap the other calls; inactive = mostly above about 0.92. The list shows a part of the results.

Experiment: chemical genetic growth profiling, strain panel (AID 1159580);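 note: tested at 20 µM; growth read once vehicle control cultures reached saturation at 30 °C; 1 = growth at the plate median or of vehicle wells; lower values mean less growth of the strain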
Conditions: growth OD
[1] = S. cerevisiae deletion strains, locus YDL101C, strain DUN1, hits give low values
[2] = S. cerevisiae deletion strains, locus YHR030C, strain SLT2, hits give low values

Measured: normalized growth

O=C(NCCSCc1cccc(C(F)(F)F)c1)Nc1cccc(C(F)(F)F)c1
inactive: S. cerevisiae deletion strains, locus YAR019C, strain CDC15, hits give low values 0.999 | S. cerevisiae deletion strains, locus YBL105C, strain PKC1, hits give low values 1 | S. cerevisiae deletion strains, locus YBR135W, strain CKS1, hits give low values 0.994 | S. cerevisiae deletion strains, locus YBR136W, strain MEC1, hits give low values 0.998 | S. cerevisiae deletion strains, locus YBR160W, strain CDC28, hits give low values 0.997 | S. cerevisiae deletion strains, locus YDL017W, strain CDC7, hits give low values 1 | S. cerevisiae deletion strains, locus YDL028C, strain MPS1, hits give low values 0.996 | [1] 1.01 | S. cerevisiae deletion strains, locus YDL108W, strain KIN28, hits give low values 0.999 | S. cerevisiae deletion strains, locus YDL132W, strain cdc53, hits give low values 0.99 | S. cerevisiae deletion strains, locus YDL214C, strain PRR2, hits give low values 1.01 | S. cerevisiae deletion strains, locus YDR052C, strain DBF4, hits give low values 1.01 | S. cerevisiae deletion strains, locus YDR054C, strain cdc34, hits give low values 0.995 | S. cerevisiae deletion strains, locus YDR226W, strain ADK1, hits give low values 1 | S. cerevisiae deletion strains, locus YDR477W, strain SNF1, hits give low values 1.01 | S. cerevisiae deletion strains, locus YER123W, strain YCK3, hits give low values 1.02 | S. cerevisiae deletion strains, locus YER133W, strain GLC7, hits give low values 1.02 | S. cerevisiae deletion strains, locus YFL009W, strain cdc4, hits give low values 0.992 | S. cerevisiae deletion strains, locus YFL029C, strain CAK1, hits give low values 0.991 | S. cerevisiae deletion strains, locus YFR003C, strain YPI1, hits give low values 1 | S. cerevisiae deletion strains, locus YFR019W, strain FAB1, hits give low values 1 | S. cerevisiae deletion strains, locus YFR028C, strain CDC14, hits give low values 0.997 | S. cerevisiae deletion strains, locus YGR040W, strain KSS1, hits give low values 1 | S. cerevisiae deletion strains, locus YGR052W, strain FMP48, hits give low values 1.18 | S. cerevisiae deletion strains, locus YGR092W, strain DBF2, hits give low values 1 | [2] 1.15 | S. cerevisiae deletion strains, locus YHR079C, strain IRE1, hits give low values 1.11 | S. cerevisiae deletion strains, locus YHR082C, strain KSP1, hits give low values 1.18 | S. cerevisiae deletion strains, locus YHR205W, strain SCH9, hits give low values 0.989 | S. cerevisiae deletion strains, locus YIL147C, strain SLN1, hits give low values 1 | S. cerevisiae deletion strains, locus YJL095W, strain BCK1, hits give low values 1.17 | S. cerevisiae deletion strains, locus YJL128C, strain PBS2, hits give low values 0.954 | S. cerevisiae deletion strains, locus YJL157C, strain FAR1, hits give low values 1.01 | S. cerevisiae deletion strains, locus YJR016C, strain ILV3, hits give low values 1.01 | S. cerevisiae deletion strains, locus YJR066W, strain TOR1 (second series), hits give low values 0.993 | S. cerevisiae deletion strains, locus YJR066W, strain TOR1, hits give low values 1.21 | S. cerevisiae deletion strains, locus YKL048C, strain ELM1, hits give low values 0.983 | S. cerevisiae deletion strains, locus YKL067W, strain YNK1, hits give low values 1.01 | S. cerevisiae deletion strains, locus YKL101W, strain HSL1, hits give low values 0.997 | S. cerevisiae deletion strains, locus YKL193C, strain SDS22, hits give low values 1 | S. cerevisiae deletion strains, locus YKL203C, strain TOR2, hits give low values 1.09 | S. cerevisiae deletion strains, locus YLR113W, strain HOG1, hits give low values 1.07 | S. cerevisiae deletion strains, locus YLR133W, strain CKI1, hits give low values 0.997 | S. cerevisiae deletion strains, locus YLR403W, strain SFP1, hits give low values 0.999 | S. cerevisiae deletion strains, locus YML070W, strain DAK1, hits give low values 1.01 | S. cerevisiae deletion strains, locus YMR001C, strain CDC5, hits give low values 0.996 | S. cerevisiae deletion strains, locus YMR205C, strain PFK2 (second series), hits give low values 1.01 | S. cerevisiae deletion strains, locus YMR277W, strain FCP1, hits give low values 0.999 | S. cerevisiae deletion strains, locus YNL006W, strain LST8, hits give low values 1 | S. cerevisiae deletion strains, locus YNL020C, strain ARK1, hits give low values 0.988 | S. cerevisiae deletion strains, locus YNL161W, strain CBK1, hits give low values 1 | S. cerevisiae deletion strains, locus YNL183C, strain NPR1, hits give low values 1.15 | S. cerevisiae deletion strains, locus YNL207W, strain RIO2, hits give low values 1.01 | S. cerevisiae deletion strains, locus YNL222W, strain SSU72, hits give low values 0.998 | S. cerevisiae deletion strains, locus YNL307C, strain MCK1 (second series), hits give low values 0.997 | S. cerevisiae deletion strains, locus YOL078W, strain AVO1, hits give low values 0.995 | S. cerevisiae deletion strains, locus YOL136C, strain PFK27, hits give low values 0.992 | S. cerevisiae deletion strains, locus YOR061W, strain CKA2, hits give low values 0.986 | S. cerevisiae deletion strains, locus YOR119C, strain RIO1, hits give low values 1.04 | S. cerevisiae deletion strains, locus YOR231W, strain MKK1, hits give low values 1.1 | S. cerevisiae deletion strains, locus YOR329C, strain SCD5, hits give low values 1 | S. cerevisiae deletion strains, locus YPL031C, strain PHO85, hits give low values 1.01 | S. cerevisiae deletion strains, locus YPL153C, strain RAD53, hits give low values 1.02 | S. cerevisiae deletion strains, locus YPL204W, strain HRR25, hits give low values 1.01 | S. cerevisiae deletion strains, locus YPL209C, strain IPL1, hits give low values 0.997 | S. cerevisiae deletion strains, locus YPL256C, strain CLN2, hits give low values 1.11 | S. cerevisiae deletion strains, locus YPR025C, strain CCL1, hits give low values 0.999 | S. cerevisiae deletion strains, locus YPR106W, strain ISR1, hits give low values 0.992 | S. cerevisiae deletion strains, locus YPR111W, strain DBF20, hits give low values 0.986 | S. cerevisiae deletion strains, strain NNK1, hits give low values 0.994 | S. cerevisiae deletion strains, strain TSCII, hits give low values 0.995

COc1ccc(-c2ccnc(SCC(=O)NCCSCc3ccco3)n2)cc1
inactive: S. cerevisiae deletion strains, locus YAL013W, strain DEP1, hits give low values 1.01 | S. cerevisiae deletion strains, locus YBR229C, strain ROT2, hits give low values 0.998 | S. cerevisiae deletion strains, locus YCL061C, strain MRC1, hits give low values 1.01 | [1] 1 | S. cerevisiae deletion strains, locus YDR150W, strain NUM1, hits give low values 0.991 | S. cerevisiae deletion strains, locus YEL061C, strain CIN8, hits give low values 1 | S. cerevisiae deletion strains, locus YGR078C, strain PAC10, hits give low values 1.01 | [2] 1.09 | S. cerevisiae deletion strains, locus YHR087W, strain rtc3, hits give low values 0.998 | S. cerevisiae deletion strains, locus YJL187C, strain SWE1, hits give low values 1.02 | S. cerevisiae deletion strains, locus YJR043C, strain POL32, hits give low values 1 | S. cerevisiae deletion strains, locus YJR075W, strain HOC1, hits give low values 0.991 | S. cerevisiae deletion strains, locus YLR039C, strain RIC1, hits give low values 0.999 | S. cerevisiae deletion strains, locus YLR058C, strain SHM2 (second series), hits give low values 1 | S. cerevisiae deletion strains, locus YLR085C, strain ARP6, hits give low values 0.98 | S. cerevisiae deletion strains, locus YLR262C, strain YPT6, hits give low values 1.03 | S. cerevisiae deletion strains, locus YML094W, strain GIM5, hits give low values 1 | S. cerevisiae deletion strains, locus YMR219W, strain ESC1, hits give low values 1.01 | S. cerevisiae deletion strains, locus YMR263W, strain SAP30, hits give low values 1.01 | S. cerevisiae deletion strains, locus YMR307W, strain GAS1, hits give low values 0.993 | S. cerevisiae deletion strains, locus YNL128W, strain TEP1, hits give low values 0.999 | S. cerevisiae deletion strains, locus YNL153C, strain GIM3, hits give low values 1.02 | S. cerevisiae deletion strains, locus YNL298W, strain CLA4 (second series), hits give low values 1.01 | S. cerevisiae deletion strains, locus YNL322C, strain KRE1, hits give low values 1.01 | S. cerevisiae deletion strains, locus YNR030W, strain Alg12, hits give low values 1.01 | S. cerevisiae deletion strains, locus YOL006C, strain TOP1, hits give low values 1.03 | S. cerevisiae deletion strains, locus YPL055C, strain LGE1, hits give low values 1.02 | S. cerevisiae deletion strains, locus YPL241C, strain CIN2, hits give low values 1.01 | S. cerevisiae deletion strains, locus YPR135W, strain CTF4, hits give low values 1.03 | S. cerevisiae strains, strain wild type, hits give low values 1
